Test results from PubChem BioAssay (EPA / NIEHS).
Activity calls are given as the source filed them. How the source made its calls: active means hit-call score of the fitted dose curve at least 0.9, where 1 is the maximum; inactive means score below 0.9.

What was measured:
[1] = read-out: Cyclin Dependent Kinase Inhibitor 1A (CDKN1A), CDKN1A (gene 1026); test: LTEA_HepaRG_CDKN1A: Life Technologies and Expression Analysis (LTEA) Assay for Cyclin Dependent Kinase Inhibitor 1A (CDKN1A) using HepaRG (AID 2283450); conditions: mRNA level, 48 h; actives raise or lower the signal
In short: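 Differentiated HepaRG cells in serum-free induction medium, exposed 48 h in duplicate to eight half-log concentrations up to 100 uM in 0.5% DMSO. mRNA measured by TaqMan qRT-PCR, normalized to ACTB, GAPDH, POLR2A; bidirectional fit versus DMSO.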

[2] = read-out: catalase (CAT), CAT (gene 847); test: LTEA_HepaRG_CAT: Life Technologies and Expression Analysis (LTEA) Assay for catalase (CAT) using HepaRG (AID 2283452); conditions: mRNA level, 48 h; actives raise or lower the signal
In short: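 Differentiated HepaRG cells in serum-free induction medium were dosed 48 h in duplicate, eight half-log concentrations from 100 uM in 0.5% DMSO. Transcript measured by TaqMan qRT-PCR, normalised to ACTB/GAPDH/POLR2A, fitted bidirectionally against DMSO.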

[3] = read-out: flavin-containing dimethylaniline monooxygenases 3 (FMO3), FMO3 (gene 2328); test: LTEA_HepaRG_FMO3: Life Technologies and Expression Analysis (LTEA) Assay for flavin-containing dimethylaniline monooxygenases 3 (FMO3) using HepaRG (AID 2283453); conditions: mRNA level, 48 h; actives raise or lower the signal;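 on AC50: FMO3 transcript by TaqMan qRT-PCR normalized to ACTB GAPDH and POLR2A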
In short: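 FMO3 transcript quantified by TaqMan qRT-PCR against three housekeeping genes after 48 h chemical exposure of HepaRG cells. Eight-point half-log series, top 100 uM, 0.5% DMSO vehicle; phenobarbital 1mM induction control; up- or down-regulation fitted.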

[4] = read-out: Cytochrome P450 (CYP1A1), CYP1A1 (gene 1543); test: LTEA_HepaRG_CYP1A1: Life Technologies and Expression Analysis (LTEA) Assay for Cytochrome P450 (CYP1A1) using HepaRG (AID 2283454); conditions: mRNA level, 48 h; actives raise or lower the signal
In short: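 Differentiated human HepaRG cells, after 48 h plating, exposed in duplicate for 48 h in serum-free induction medium to 8 half-log concentrations up to 100 uM in 0.5% DMSO. CYP1A1 mRNA by qRT-PCR, normalized to ACTB/GAPDH/POLR2A; bidirectional fit versus DMSO.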

[5] = read-out: CFLAR gene, CFLAR (gene 8837); test: LTEA_HepaRG_CFLAR: Life Technologies and Expression Analysis (LTEA) Assay for CFLAR gene using HepaRG (AID 2283455); conditions: mRNA level, 48 h; actives raise or lower the signal
In short: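 Gain- or loss-of-signal changes in CFLAR transcript were fitted bidirectionally relative to 0.5% DMSO. Cells (HepaRG, duplicate wells) were dosed for 48 h across eight half-log concentrations topping at 100 uM; quantitation by TaqMan qRT-PCR.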

[6] = read-out: Forkhead box O1 (FOXO1), FOXO1 (gene 2308); test: LTEA_HepaRG_FOXO1: Life Technologies and Expression Analysis (LTEA) Assay for Forkhead box O1 (FOXO1) using HepaRG (AID 2283456); conditions: mRNA level, 48 h; actives raise or lower the signal
In short: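 Using one lot of HepaRG hepatic cells kept in 0.5% DMSO, the team applied test chemicals in duplicate, half-log dilutions from 100 uM, for 48 h. Expression, normalised to ACTB/GAPDH/POLR2A, was compared with vehicle in either direction.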

[7] = CEETOX_H295R_TESTO: CeeTox H295R High-throughput Steroidogenesis Assay for Testosterone (TESTO) (AID 2283457); conditions: actives raise or lower the signal
In short: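 H295R adrenal cells, passage ≤10, exposed to chemicals for 48 h. Testosterone in medium measured by MTBE extraction and HPLC-MS/MS against a 7-point standard curve. Bidirectional fit versus DMSO; MTT viability checked in the same wells.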

[8] = read-out: growth arrest and DNA damage 45 (GADD45A), GADD45A (gene 1647); test: LTEA_HepaRG_GADD45A: Life Technologies and Expression Analysis (LTEA) Assay for growth arrest and DNA damage 45 (GADD45A) using HepaRG (AID 2283458); conditions: mRNA level, 48 h; actives raise or lower the signal
In short: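 GADD45A expression was measured by TaqMan qRT-PCR against three housekeeping genes (ACTB, GAPDH, POLR2A) after 48 h treatment of HepaRG cells. Eight-point half-log series up to 100 uM in 0.5% DMSO, run in duplicate.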

[9] = read-out: Forkhead box O3 (FOXO3), FOXO3 (gene 2309); test: LTEA_HepaRG_FOXO3: Life Technologies and Expression Analysis (LTEA) Assay for Forkhead box O3 (FOXO3) using HepaRG (AID 2283459); conditions: mRNA level, 48 h; actives raise or lower the signal
In short: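 Gene-expression endpoint: FOXO3 transcript level by qRT-PCR in HepaRG cultures treated 48 h with chemicals up to 100 uM (half-log, 0.5% DMSO vehicle).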

[10] = read-out: growth arrest and DNA damage 45 (GADD45B), GADD45B (gene 4616); test: LTEA_HepaRG_GADD45B: Life Technologies and Expression Analysis (LTEA) Assay for growth arrest and DNA damage 45 (GADD45B) using HepaRG (AID 2283461); conditions: mRNA level, 48 h; actives raise or lower the signal
In short: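 Differentiated human HepaRG cells in serum-free induction medium exposed 48 h in duplicate to eight concentrations, top 100 uM, half-log steps, 0.5% DMSO. GADD45B mRNA by TaqMan qRT-PCR, normalized to ACTB, GAPDH, POLR2A; bidirectional fit versus DMSO.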

[11] = read-out: ABC Transporter (ABCC3), ABCC3 (gene 8714); test: LTEA_HepaRG_ABCC3: Life Technologies and Expression Analysis (LTEA) Assay for ABC Transporter (ABCC3) using HepaRG (AID 2283462); conditions: mRNA level, 48 h; actives raise or lower the signal
In short: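 Differentiated human HepaRG cells exposed 48 h in serum-free induction medium, 0.5% DMSO vehicle, 8-point half-log series to 100 uM in duplicate. ABCC3 mRNA by qRT-PCR, normalised to ACTB, GAPDH, POLR2A; bidirectional fit vs DMSO.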

[12] = read-out: ABC Transporter (ABCB11), ABCB11 (gene 8647); test: LTEA_HepaRG_ABCB11: Life Technologies and Expression Analysis (LTEA) Assay for ABC Transporter (ABCB11) using HepaRG (AID 2283463); conditions: mRNA level, 48 h; actives raise or lower the signal
In short: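 Using HepaRG cultures held in 0.5% DMSO, chemicals were tested at half-log dilutions from 100 uM for 48 h. Induction or suppression of ABCB11 mRNA, normalized to ACTB, GAPDH and POLR2A, was fitted bidirectionally against vehicle.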

[13] = read-out: ABC Transporter (ABCC2), ABCC2 (gene 1244); test: LTEA_HepaRG_ABCC2: Life Technologies and Expression Analysis (LTEA) Assay for ABC Transporter (ABCC2) using HepaRG (AID 2283464); conditions: mRNA level, 48 h; actives raise or lower the signal
In short: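 Differentiated HepaRG cells in serum-free induction medium exposed 48 h to eight half-log concentrations up to 100 uM, 0.5% DMSO, in duplicate. ABCC2 mRNA measured by qRT-PCR (TaqMan, Fluidigm), normalized to ACTB, GAPDH and POLR2A. Fitted in both directions against DMSO.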

[14] = read-out: Broad substrate specificity ATP-binding cassette transporter ABCG2 (Homo sapiens) (UniProt Q9UNQ0); test: LTEA_HepaRG_ABCG2: Life Technologies and Expression Analysis (LTEA) Assay for ABC Transporter (ABCG2) using HepaRG (AID 2283465); conditions: mRNA level, 48 h; actives raise or lower the signal
In short: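 Gene expression of ABCG2 in HepaRG liver cells is quantified by qRT-PCR following 48 h exposure across an eight-point series topping at 100 uM. Values come from bidirectional fitting relative to DMSO vehicle.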

[15] = read-out: ATP-citrate lyase (ACLY), ACLY (gene 47); test: LTEA_HepaRG_ACLY: Life Technologies and Expression Analysis (LTEA) Assay for ATP-citrate lyase (ACLY) using HepaRG (AID 2283466); conditions: mRNA level, 48 h; actives raise or lower the signal
In short: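 ACLY expression changes in human HepaRG liver cells are quantified by qRT-PCR after 48 h exposure to test chemicals (maximum 100 uM, half-log steps). Values are fitted in both directions relative to 0.5% DMSO vehicle.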

[16] = read-out: Peroxisomal acyl-coenzyme A oxidase 1 (ACOX1) gene, ACOX1 (gene 51); test: LTEA_HepaRG_ACOX1: Life Technologies and Expression Analysis (LTEA) Assay for Peroxisomal acyl-coenzyme A oxidase 1 (ACOX1) gene using HepaRG (AID 2283467); conditions: mRNA level, 48 h; actives raise or lower the signal
In short: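 Human HepaRG hepatic cultures, 48 h treatment with test chemicals up to 100 uM. ACOX1 expression read by qRT-PCR relative to 0.5% DMSO vehicle.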

[17] = read-out: Alkaline Phosphatase, Placental (ALPP) gene, ALPP (gene 250); test: LTEA_HepaRG_ALPP: Life Technologies and Expression Analysis (LTEA) Assay for Alkaline Phosphatase, Placental (ALPP) gene using HepaRG (AID 2283468); conditions: mRNA level, 48 h; actives raise or lower the signal
In short: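 HepaRG cells plated 48 h, then exposed in duplicate for 48 h in serum-free induction medium to 8-point half-log series from 100 uM in 0.5% DMSO. ALPP mRNA by TaqMan qRT-PCR, normalized to ACTB/GAPDH/POLR2A; bidirectional fit versus DMSO.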

[18] = read-out: ABC Transporter (ABCB1), ABCB1 (gene 5243); test: LTEA_HepaRG_ABCB1: Life Technologies and Expression Analysis (LTEA) Assay for ABC Transporter (ABCB1) using HepaRG (AID 2283460); conditions: mRNA level, 48 h; actives raise or lower the signal
In short: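 Human liver HepaRG line treated 48 h with up to 100 uM compound (eight half-log points, 0.5% DMSO); ABCB1 mRNA change fitted bidirectionally against DMSO controls.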

[19] = read-out: Cyclin D2 (CCND2), CCND2 (gene 894); test: LTEA_HepaRG_CCND2: Life Technologies and Expression Analysis (LTEA) Assay for Cyclin D2 (CCND2) using HepaRG (AID 2283449); conditions: mRNA level, 48 h; actives raise or lower the signal;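 further: CCND2 transcript measured by TaqMan qRT-PCR and normalised to three housekeeping genes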
In short: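 In this HepaRG study, an eight-point concentration series (max 100 uM, 0.5% DMSO) is applied for 48 h. CCND2 mRNA change is derived by qRT-PCR normalised to ACTB, GAPDH and POLR2A.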

Measured: AC50

Broad substrate specificity ATP-binding cassette transporter ABCG2 (Homo sapiens), sequence (Q9UNQ0 whole entry, looked up): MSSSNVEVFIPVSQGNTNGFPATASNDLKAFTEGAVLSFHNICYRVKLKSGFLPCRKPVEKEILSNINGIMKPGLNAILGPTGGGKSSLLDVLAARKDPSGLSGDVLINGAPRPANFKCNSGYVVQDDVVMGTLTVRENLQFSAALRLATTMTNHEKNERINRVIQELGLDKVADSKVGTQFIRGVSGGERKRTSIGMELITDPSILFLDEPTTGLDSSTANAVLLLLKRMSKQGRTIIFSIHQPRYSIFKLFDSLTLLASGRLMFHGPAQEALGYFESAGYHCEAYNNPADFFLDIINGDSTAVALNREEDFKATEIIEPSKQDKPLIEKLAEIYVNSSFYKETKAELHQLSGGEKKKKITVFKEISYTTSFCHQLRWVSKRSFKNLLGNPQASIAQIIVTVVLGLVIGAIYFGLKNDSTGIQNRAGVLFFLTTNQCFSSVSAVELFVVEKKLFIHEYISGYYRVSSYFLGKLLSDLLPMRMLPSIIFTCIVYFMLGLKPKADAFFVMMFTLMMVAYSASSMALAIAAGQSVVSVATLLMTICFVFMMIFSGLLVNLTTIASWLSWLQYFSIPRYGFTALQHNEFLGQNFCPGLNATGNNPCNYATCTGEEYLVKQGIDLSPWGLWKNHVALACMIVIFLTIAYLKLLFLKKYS

Cc1cc(NC(=O)C(=O)O)cc(C)c1Oc1ccc(O)c2c1CCC2
active: [2] 0.303 µM | [4] 0.0026 µM | [12] 0.00778 µM
inactive: [1] | [3] | [5] | [6] | [7] | [8] | [9] | [10] | [11] | [13] | [14] | [15] | [16] | [17]

O=c1[nH]cc(F)c(=O)[nH]1
inactive: [4] | [5] | [6] | [8] | [9] | [18] | [10] | [11] | [13] | [14] | [15] | [16] | [17]
active: [1] 35.5 µM | [2] 30.7 µM | [3] 36.3 µM | [12] 64 µM

CCCc1cc(=O)[nH]c(=S)[nH]1
inactive: [19] | [1] | [2] | [3] | [5] | [6] | [8] | [9] | [10] | [11] | [12] | [13] | [14] | [15] | [16] | [17]
active: [4] 50 µM
